Measurements as given in PubChem BioAssay (NCI).
This is part of a sample that, as a whole, favours compounds with a hit. Of some 79,000 tested, about 15% had one in any assay. Values without a mark were called inactive. The source made the active and inactive calls. Rule as the data show it: active = growth inhibition above about 70%; inactive = the rest.

Assay: NCI Yeast Anticancer Drug Screen. Data for the mlh1 rad18 strain (AID 175)
Settings: S. cerevisiae mlh1 rad18 strain growth inhibition; at 50.0 µM; hits give high values
In short: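 A repair-deficient yeast strain is exposed to test compound, and growth is scored relative to vehicle-treated controls.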

Row | SMILES | growth inhibition
1 | COC(=O)C(CSSCC(C(=O)NC(Cc1ccccc1)C(=O)NCC(=O)OC(C)(C)C)N1C(=O)CCC1=O)NC(=O)OCc1ccccc1 (stereo not drawn) | 18.9%
2 | COc1cc2ccc3c[n+](C)ccc3c2cc1OC | -57.6%
3 | CCCCNc1nc(SC)nc2nc[nH]c12 | -3.9%
4 | O=C1c2ccccc2-c2ccc(-n3c(=O)c4ccccc4c4ccccc4c3=O)cc21 | 25.4%
5 | O=C1NC(=O)C2CCC12 (stereo not drawn) | 18.2%
6 | CC/C(=C/c1cccc([N+](=O)[O-])c1)C(=O)O | -0.2%
7 | Cc1c(C(=O)O)c2cc3ccccc3cc2c(=O)n1C | -35%
8 | N=c1oc2ccc([N+](=O)[O-])cc2cc1C(=O)NCc1ccccc1 | -71.8%
9 | CNC(C#N)c1ccco1 (stereo not drawn) | 22.1%
10 | CCCCCCC(O)C/C=C/CCCCCC/C(C(=O)OC)=C(/O)C(=O)OCC (stereo not drawn) | 1.1%
11 | Cc1noc2c1NC(=O)OCC2 | -15.1%
12 | O=C(O)c1ccccc1C(=O)NCc1ccc(Cl)cc1Cl | 38.8%
13 | Nc1nc(Cl)cc(Nc2ccc3c(c2)CCC3)n1 | -20.4%
14 | Cc1c2cnccc2c(C)c2c1c1ccccc1n2CCCCCCCl | 98.5% (active)
15 | CCCCC(O)(CCCC)CC(C)C | 5.85%
16 | Cc1ccccc1NCS(=O)(=O)O | 4.6%
17 | C/C(=N\NS(=O)(=O)c1ccc(C)cc1)c1c(C)noc1C | 13.3%
18 | CN1NC2=NCCN=C3NN(C)C(=NCCN=C1S2)S3 | -36.2%
